The record followed here is PubChem BioAssay AID2102 (Southern Research Specialized Biocontainment Screening …, 2009).

Structures are written as SMILES. The whole screen tested about 1,100 compounds, of which about 210 (19%) were called active. No rule for the calls is given here. These entries were drawn from the full list. Results with a measured potency or affinity are listed apart.

The nature of the test: cell viability loss from selected hits – cytotoxicity control for SV40 T antigen inhibitor project, dose response (AID 2102).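 Also: cells exposed to compounds for 72 hours.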 Conditions: Host cell viability cytotoxicity counter-screen; series mostly up to 50 µM.
For `O=C(Nc1ccc(O)cc1)c1ccc2c(c1)C(=O)N(N1C(=O)c3ccccc3C1=O)C2=O`, the result was inactive. Regarding `CC(C)c1ccc(C2CC(=O)N3CN(C)CSC3=C2C#N)cc1` (configuration not stated), the compound was called inactive.

For `O=C(CCCCl)NC1=NN(c2ccccc2)C(=O)C1`, the result was inactive. With `CCOc1cc(/C=C2/N=C(C)C(C(=O)OC)=C2O)ccc1O`, the compound was classed as inactive.

On to `NC1=NC(=O)/C(=C\c2ccco2)S1`, for which the compound was called inactive. For the compound `C=CCOc1ccccc1CNc1ccc2[nH]c(=O)[nH]c2c1`, the compound was called inactive. The value for `O=c1[nH]c2ccc(NCc3ccc(F)cc3)cc2[nH]1` was “inactive”; that for `COc1cc(/C=N/NC(=O)c2ccccc2O)ccc1OC(=O)CC1SC(=O)NC1=O` (configuration not stated) was “inactive”. As for `CCOc1cc(/C=N/Nc2nc(-c3cccs3)c(NC(C)=O)s2)ccc1O`, the compound was classed as inactive. Take `COc1cc(/C=N\Nc2nc(-c3cccs3)c(NC(C)=O)s2)ccc1O`: the call was inactive. Consider `CCN(CC)c1ccc(NC(=O)COC(=O)COc2ccccc2[N+](=O)[O-])cc1`, for which the compound was called inactive. The entry for `CCOC(=O)C[n+]1c(C)sc2ccc(OC)cc21` is “inactive”; for `CC(Nc1ccc(N2CCOCC2)cc1)C(=O)N1c2ccccc2CC1C` (configuration not stated) it is “inactive”.

As to `COc1cc(/C=N/NC(=O)c2cccs2)ccc1O`, the result was inactive.

Take `CCOC(=O)c1cc(-c2ccc(N)cc2)sc1N`: the call was inactive. The entry for `Oc1ccc(/C=N/N2CCN(c3ccccn3)CC2)cc1` is “inactive”. As to `CCN(CC)c1ccc(/C=N/O)cc1`, the outcome was inactive. Regarding `COc1cc(/C=N/NC(=O)C2COc3ccccc3O2)ccc1O` (configuration not stated), the result was inactive. The value for `COc1cc(/C(C)=N/NC(=O)CSc2nc3ccccc3[nH]2)ccc1O` was “inactive”; that for `O=C(CC1SC(=O)N(c2ccccc2)C1=O)Nc1cccc2ccccc12` (configuration not stated) was “inactive”.

Turning to `Cc1csc(N/N=C/c2ccc(O)c([N+](=O)[O-])c2)n1`, the call was inactive.

In the case of `CCN(CC)c1ccc(NC(=O)c2cccnc2)c(C)c1`, the outcome was inactive. The entry for `CCN(CC)c1ccc(NC(=O)c2cccc(F)c2)c(C)c1` is “inactive”. `Oc1ccc(C=Nc2ccc(N3CCOCC3)cc2)c(O)c1`: the result was inactive. With `COc1cc(SC#N)ccc1N=Cc1c(C)[nH]n(-c2ccc(C)cc2C)c1=O`, the result was inactive.

In the case of `O=C1c2ccccc2NC2(CCCCC2)N1c1ccc(O)cc1`, the outcome was inactive.

On to `CCN(CC)c1ccc(NC(=O)CSc2nnc3nc(C)cc(C)n23)cc1`, for which the call was inactive. In the case of `COC(=O)C1=C(O)/C(=C/c2cccc(OC)c2O)N=C1C`, the compound was classed as inactive.

For `CC(=O)Nc1ccc(N2CCCCC2)cc1`, the compound was classed as inactive. Regarding `CN(C)c1ccc(NC(=O)CN2CCN(c3ccc(F)cc3)CC2)cc1`, the compound was classed as inactive.

For the compound `COc1cc(/C=N/NC(=O)CNc2n[nH]c(=O)[nH]c2=O)ccc1O`, the call was inactive. The entry for `COc1ccc(OC)c(CCNC(=O)Cn2sc3nc(C)cc(C)c3c2=O)c1` is “inactive”; for `CCN(CC)S(=O)(=O)c1ccc(C(=O)Oc2coc(CSc3nc(C)cc(C)n3)cc2=O)cc1` it is “inactive”; for `FC(F)(F)C1CCCN(c2nsc3ccccc23)C1` (configuration not stated) it is “inactive”. As to `Nc1ncc(N=Nc2cc(C(=O)O)ccc2Cl)s1`, the compound was called inactive.

Take `CCn1c(SCC(=O)c2ccc(O)c(O)c2)nnc1-c1ccccc1OC`: the compound was called inactive.

Consider `COc1cc(/C=N/NC(=O)c2nnn(-c3nonc3N)c2-c2cccs2)ccc1O`, for which the outcome was inactive.
